# Screen size: about 48,000 compounds; about 13,000 (27%) showed an effect of 50% or more. The list shows a part of the results.
# Tested on: Wolbachia pipientis
# Assay: Anti-Wolbachia Cell-Based Screen
# Type: functional
# Design: scale not given: in the data most compounds retested in dose-response had high values
# Details: 5 µM
row,Structure (SMILES),Percent Effect
1,Cc1ccsc1CN1CCCC(CNC(=O)c2ccc(N)nc2)C1 (configuration not stated),1.774%
2,CCCN(CC1COc2ccccc2O1)C(=O)c1ncoc1CC (configuration not stated),-65.56%
3,COCC1CC2(CCN(C(N)=O)CC2)CN1Cc1csc(C)n1.O=C(O)C(F)(F)F (configuration not stated),-7.067%
4,CC(C)CS(=O)(=O)CC(=O)NC1CCCCNC1=O (configuration not stated),105%
5,COCC(=O)N1CCCC(c2cccc(-n3ccnc3)n2)C1 (configuration not stated),83.17%
6,CC(CNC(=O)C1(c2ccc(F)cc2)CC1)CN1CCCC1=O (configuration not stated),-3.318%
7,COCc1ncn2c1CN(C(=O)C1CC=CC1)CC2,-12.78%
8,Cc1occc(=O)c1OCc1noc(C(=O)NCC2CC2)n1,118%
9,N#Cc1ccc(C(=O)N2C[C@H](OCc3cccnc3)[C@H]3COC[C@H]32)cc1,101.1%
10,Cn1cnc(S(=O)(=O)NCCCN2CCOCC2)c1Cl,-0.729%
11,CCn1cc(S(=O)(=O)Nc2cccnc2-n2cccn2)nc1C,-8.927%
12,Cc1ccc(C2CSCCN2C(=O)c2ccc(C(N)=O)cc2)o1 (configuration not stated),-7.519%
13,CC(C)N(C)S(=O)(=O)c1ccc2c(c1)CCN(C(=O)c1ccccn1)C2,85.52%
14,COCCN(Cc1nccs1)c1nc2c(s1)c(C)nn2C,-7.769%
15,N#Cc1ccc(CNCC2CCN(CCO)CC2)cc1,-8.382%
16,Cc1nc(CN(C)C2CCN(CC(=O)NC3CCOCC3)C2)no1 (configuration not stated),-6.239%
17,COc1ccc(CCN2CC(c3nc(CSC)no3)CCC2=O)cc1 (configuration not stated),-1.637%
18,CC1CCCN(S(=O)(=O)N2CCOC3(CCCC3)C2)C1 (configuration not stated),2.449%
19,CN(C)C(=O)C1CN(Cc2cscn2)CCN(S(C)(=O)=O)C1 (configuration not stated),29.17%
20,OCCn1ncc2c1CN(CC1CCOc3ccccc3C1)C2 (configuration not stated),4.778%
21,CN(C)C(=O)Cc1ccc(-c2cccc3c2CCNC3)cc1,105%
22,Cc1noc(C)c1CNc1ccc2nc(C3CC3)sc2c1,-3.579%
23,CC(=O)N(c1ccc(C)cc1)c1nc(CN2CCCCC2C)cs1 (configuration not stated),5.84%
24,CCC(CO)N(Cc1ccccn1)Cc1ccc(-c2ccn[nH]2)s1 (configuration not stated),0.2436%
25,Cc1ccc2c(n1)N(CCn1cccn1)CCN(CC1CC1)C2.O=C(O)C(F)(F)F.O=C(O)C(F)(F)F,102.9%
26,CCC1CN(C(=O)c2ccccc2N2CCOCC2)CCN1C(C)C (configuration not stated),8.112%

row,Structure (SMILES),Percent Effect
1,Cc1cnc(CNC(=O)CCCn2cnc3ccccc3c2=O)cn1,123.4%
2,Cc1nn(CC(=O)n2cccn2)c(C)c1I,112.6%
3,COc1cc(OC)cc(N2CCC(NC(=O)c3ccc[nH]3)CC2)c1,-4.011%
4,C1CCC(NCCN2CCOCC2)C1,-5.882%
5,COc1nn(C)cc1C(=O)NCC(=O)NCc1ccccn1,5.267%
6,Cc1ncccc1NC(=O)[C@@H]1CCO[C@@H]2CCN(c3ccccc3)C[C@@H]21.O=C(O)C(F)(F)F.O=C(O)C(F)(F)F,108.5%
7,CN(C)C(=O)CN1CCN(Cc2coc(-c3cccc(F)c3)n2)CC1,102.1%
8,O=C(NCCc1[nH]nc2c1CCCC2)C1CCCN(Cc2ccco2)C1 (configuration not stated),3.369%
9,O=C(C1CN(CC2CC2)CC12CCOCC2)N1CCCC1 (configuration not stated),-4.912%
10,O=C1N(CCCc2ccccc2)CCCC12CCN(C(CO)CO)C2 (configuration not stated),4.777%
11,Cn1cccc1C(=O)N1CCN(CC2CC2)c2ncccc2C1,-25.73%
12,Cc1ccc(CNC2CCCc3c2cnn3Cc2ccccc2)s1.Cl (configuration not stated),8.556%
13,CC(C)(C)S(=O)(=O)CCNC1CSCCc2ccccc21 (configuration not stated),8.355%
14,N#Cc1ccc(N2CCC3(CCC(=O)N3Cc3cccnc3)CC2)nc1.O=C(O)C(F)(F)F.O=C(O)C(F)(F)F,109.7%
15,CN(Cc1nnc(C2CC2)n1C)C1CCN(CCS(C)(=O)=O)C1 (configuration not stated),-20.16%
16,O=C(NC[C@]12COC[C@H]1CN(Cc1nccs1)C2)N1CCCC1.O=C(O)C(F)(F)F,28.78%
17,Cn1cnc(CN2Cc3nccn3CC2c2ccccc2)c1 (configuration not stated),137.8%
18,Cc1ccc(N2C[C@@H]3CN(C(=O)c4ccccc4)CCO[C@@H]3C2)nn1.O=C(O)C(F)(F)F,-9.523%
19,O=C(c1cccnc1SC/C=C/c1ccccc1)N1CCOCC(O)C1 (configuration not stated),8.468%
20,N#CCCCS(=O)(=O)NC1(c2ccc(F)cc2)CC1,94.21%
21,Cc1ccc(N2CCCC3(COCCN(c4ccccn4)C3)C2)nn1.O=C(O)C(F)(F)F (configuration not stated),88.94%
22,CCC(C)(NC(=O)CCN1CCOC1=O)C(=O)OC (configuration not stated),-2.045%
23,Cc1noc(C)c1C(=O)N(Cc1ccsc1)CC1CCCO1 (configuration not stated),-86.84%
24,CCN1CCC(N[C@@H]2CC[C@@H]2NC(=O)Cc2csc(C)n2)CC1,2.853%
25,CC(=O)N1Cc2ccccc2CC1C(=O)Nc1ccc(C)cn1 (configuration not stated),-8.335%
26,Cc1csc([C@@H]2C[C@@H]3CCN(C(=O)c4ccnnc4)C[C@H]3O2)n1,-12.9%

row,Structure (SMILES),Percent Effect
1,CCN1CCC(CNC(=O)C(c2ccccc2F)N(C)C)(N(C)C)CC1 (configuration not stated),4.874%
2,CCC(NC(=O)C(C)(C)C)c1ccccc1C (configuration not stated),109.5%
3,Cc1ccc(C(=O)NS(C)(=O)=O)cc1S(C)(=O)=O,-7.611%
4,c1cc2n(n1)CC(CNCc1ccc(OC3CCCCC3)nc1)CN2 (configuration not stated),-3.239%
5,Cc1ccccc1SCC(=O)Nn1cnnc1,-2.526%
6,COc1cccc(Cl)c1C(C(=O)O)N(C)Cc1c(C)n[nH]c1C (configuration not stated),-23.52%
7,N[C@H]1CN(S(=O)(=O)c2cccnc2)C[C@@H]1C1CC1,-0.9551%
8,CC(C)(O)CN1CCN(C(=O)c2cccc3[nH]ncc23)CC1,5.71%
9,CC(C)C1CN(S(=O)(=O)C2CC2)CCCN1Cc1ccc(F)cc1 (configuration not stated),-0.9864%
10,COC(=O)N1CCC(Oc2ccc(C(=O)NCCN(C)C)cc2Cl)CC1,19.93%
11,Cl.Cn1ccnc1N1CCN(C(=O)Cc2ccccc2)CC1,103.6%
12,N#Cc1ccnc(N2CCC(NCCN3CCCC3)CC2)c1,4.204%
13,OCCNc1cc(N2CCC(n3cc(C4CCCC4)nn3)CC2)ncn1,104%
14,COc1cccc(CN2CCN(c3noc(C(C)C)n3)CC2)c1F,-2.027%
15,CCCc1cc(N2CCCC2Cn2nc(C)nc2C)n2ncnc2n1 (configuration not stated),-15.77%
16,CN(C)c1ccc(CC(=O)N2CCOCC(O)C2)cc1 (configuration not stated),-50.44%
17,Cc1noc2ncnc(NC(CC(C)(C)C)c3cccnc3)c12 (configuration not stated),-8.396%
18,c1ccc(CCN2CCN(C3CCOC4(CCOCC4)C3)CC2)cc1 (configuration not stated),96.21%
19,CN(Cc1ccsc1)C(=O)Nc1cccc(N2CCOC2=O)c1,1.632%
20,CCC(CC)NC(=O)c1ncn2c1CN(CC)S(=O)(=O)c1ccccc1-2.O=C(O)C(F)(F)F,4.599%
21,Cc1cc(N2CCCC2c2nnc3n2CCCCC3)nc(C)n1 (configuration not stated),112.6%
22,Cc1ccccc1OCC(=O)NCC(c1ccc(N(C)C)cc1)N(C)C (configuration not stated),129.5%
23,O=C(NCCC1=CCCCC1)C1CCN(c2ccc3nncn3n2)CC1,0.9872%
24,O=C(NCCN1CCCc2ccccc21)c1scnc1Cl,4.891%
25,CC(C)C(=O)NC1COC2(CCN(Cc3cccnc3)CC2)C1.O=C(O)C(F)(F)F.O=C(O)C(F)(F)F (configuration not stated),-8.179%
26,CCN1CCn2c(C)cnc2C12CCN(C(=O)c1ccco1)CC2.O=C(O)C(F)(F)F.O=C(O)C(F)(F)F,97.51%

row,Structure (SMILES),Percent Effect
1,CSCCC(C)NC(=O)CCN1C(=O)CCc2cc(F)ccc21 (configuration not stated),2.729%
2,Cn1nccc1CNC(=O)Cn1nc(C(F)(F)F)cc1C1CC1,104.1%
3,Cc1ccc(CN(CCCn2ccnc2)Cc2c[nH]cn2)s1.O=C(O)CC(O)(CC(=O)O)C(=O)O,-8.779%
4,Cc1c(C(=O)N2CCC(C(O)c3ccc(Cl)cc3)CC2)cnn1C (configuration not stated),-1.505%
5,CCc1cc(NCc2cc(CC(C)C)on2)n2nccc2n1,-11.32%
6,Cc1nc(S(=O)(=O)CCn2cccn2)n(C2CCCC2)c1C,-3.165%
7,Cc1noc(C)c1CCCNC(=O)Nc1cccc([S+](C)[O-])c1 (configuration not stated),-8.91%
8,NC(=O)C1CCN(C(=O)c2cccc(CN3CCOCC3)c2)CC1,-12.72%
9,OCc1nnc2n1CCN(c1cnccn1)C2,108%
10,CCCC(NC(=O)c1ccc(OC)cc1F)c1nnn[nH]1 (configuration not stated),-0.1945%
11,CN1CCN(C(=O)c2csnn2)c2ccccc21,10.7%
12,CCC(CC)NC(=O)Cn1nc(C)nc1-c1ccccc1,0.4964%
13,COc1cccc2c1OCC(C(=O)N1CCN(S(C)(=O)=O)CC1)C2 (configuration not stated),0.5994%
14,CCn1c(C2CCCN(Cc3cccc4cnccc34)C2)nn(C)c1=O (configuration not stated),3.036%
15,CCCOc1ccc(C(=O)N2CC[C@H]3CC[C@@H](C2)N3)cc1Cl,-21.75%
16,NC(=O)CCC1CCCN(c2ncnc3c2Cc2ccccc2OC3)C1 (configuration not stated),-12.56%
17,N#Cc1ccc(N2CCCN(CC(=O)N3CCNC(=O)C3)CC2)cc1,-15.62%
18,Nc1nccnc1C1CN(C(=O)COc2cccnc2)CCO1 (configuration not stated),107.6%
19,CCC1CN(CCNS(C)(=O)=O)c2ccccc2O1 (configuration not stated),-11.22%
20,Cc1ccc(CN2CC[C@H]3C(=O)N(c4cccnc4)CCO[C@H]3C2)o1,-2.706%
21,Cc1c(CNS(=O)(=O)c2cccc(COC(C)C)c2)cnn1C,-15.21%
22,c1nc(C2CCCCO2)ncc1CN1CCOCC1 (configuration not stated),157.1%
23,O=C(CCNC(=O)c1ccccc1F)NCCNc1cccnc1,5.027%
24,O=S(=O)(c1cc(F)ccc1F)N1CCCC1c1ccco1 (configuration not stated),90.48%

# Source: ChEMBL document CHEMBL3988442, “University of Dundee, Small-Polar-MMV Screening Library” (2021)
